{"source": "PubChem BioAssay (NCATS)", "note": "Inconclusive results are not listed. Unmarked numbers belong to inactive results. Calls of active or inactive are those of the source. Calls come from the whole dose curve; as a rule, active = well fitted curve in the direction sought with a large enough effect; inconclusive = small, poorly fitted or top-dose-only effect, or another doubt; inactive = no such curve, though single readings can be large or run the other way. Numbered stars: 1 amine (or outer) side, 2 acyl side, 3 side chain; on linkers, the order of the positions; unused ones are H or OH. Square brackets hold non-standard residues; d marks the D form. Peptide text beside a SMILES is read from it. ξ: configuration not given here. X1 = CCCCCCCCCC(=O)[C@H](C(=O)[*:2])[C@@H]1CNC(=O)[C@@H](N[*:1])CS1; X4 = O=C(C1CC2(c3ccc(O)cc3)c3ccccc3NC2N1[*:1])[*:2]; ξW = NC(Cc1c[nH]c2ccccc12)C(=O)O; ξY = NC(Cc1ccc(O)cc1)C(=O)O"}
{"assay": "qHTS for activators of dead-cell proteases activity screened against the NCATS CANVASS Library (AID 1347392);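 note: luminescence from protease leaking out of membrane-damaged cells cleaving impermeant substrate; rising signal means more cytotoxicity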; note: potency is the fitted concentration of half-maximal effect; for activation (cytotoxicity): 0% is about no effect", "conditions": "HepG2 cytotoxicity, dead-cell protease luminescence, 5 h; series mostly up to 46.1 µM; activation (cytotoxicity): at the top concentration", "description": "Natural products and their derivatives continue to be wellsprings of nascent therapeutic potential. However, many laboratories have limited resources for biological evaluation, leaving their previously isolated or synthesized compounds largely or completely untested. To address this issue, the Canvass library of natural products was assembled (https://tripod.nih.gov/canvass), in collaboration with academic and industry researchers, for quantitative high-throughput screening (qHTS) across a diverse set of cell-based and biochemical assays. The pure (>85% purity by liquid chromatography/mass spectrometry [LC/MS]) Canvass library of 346 natural products were submitted by 45 academic laboratories and companies around the world. We collected pure natural products to circumvent deconvolution and structure elucidation due to time and resource limitations. The library was formatted into 1536-well plates and evaluated in 50 qHTS (in an 11-pnt concentration series) bioassays with broad scope of disease-relevant mechanisms. The resulting data set from 50 different assays was then systematically analyzed to identify overall trends and specific natural products with interesting biological activities. Reported herein are the results of each individual qHTS and their corresponding assay protocol. This cytotoxicity assay measures dead-cell protease activity (proteases are released from cells that have lost membrane integrity). A luminogenic cell-impermeant peptide substrate (AAF-aminoluciferin) is used to measure dead-cell protease activity. The amount of luminescence directly correlates with the percentage of cells undergoing cytotoxic stress. National Center for Advancing Translational Sciences (NCATS), Rockville, MD National Institute of Health (NIH), Bethesda, Maryland\nProtease-screen assay protocol: 1. In a white-solid bottom 1536-well plate, 5 uL of HepG2 cell suspension was dispensed using a Multidrop Combi (Thermo Fisher Scientific) at a final concentration of 2000 cells / well. 2. The assay plates were incubated for 18 hours at 37C, 5% CO2 to acclimate and attach. 3. […] of compounds (in DMSO; columns 5-48), vehicle control DMSO, and positive control were pin transferred into the assay plates using the Kalypsis pin tool (Wako USA) equipped with a 1536-well pin heads. This yields a final CANVASS compound concentration of 0.4 nM - 95 uM. 4. The assay plates were incubated for 5 hours at 37C, 5% CO2. 5. After compound treatment, 5 uL per well of CytoTox-Glo (Promega) reagent was added using the BioRAPTR dispenser. 6. The assay plates were incubated for 15 min at room temperature. 7. The luminescence readout was obtained using the ViewLux plate reader (PerkinElmer) using a clear emission filter, 2x binning, 1 sec exposure settings."}
{"smiles": "C=C[C@@]1(C)CC[C@@H]([C@H](C)C(=O)/C=C/C(C)C)O1", "activation (cytotoxicity)": "-1.32%"}
{"smiles": "O=Cc1ccc2n1C[C@@]1(C[C@H](O)[C@@H](CO)O1)OC2", "activation (cytotoxicity)": "1.46%"}
{"smiles": "C1=C2CCCN[C@@H]2[C@@H]2CCN3CCCC[C@@H]3[C@H](C1)C2", "activation (cytotoxicity)": "-0.4%"}
{"smiles": "CC[C@H](C)[C@H](NC(=O)C(Cc1ccc(O)cc1)NC(=O)C(Cc1c[nH]c2ccccc12)NC(=O)[C@H](C)N)C(=O)N1C(C(=O)NC(Cc2ccc(O)cc2)C(=O)O)CC2(c3ccc(O)cc3)c3ccccc3NC12", "note": "(stereo not given in full) (H-A[ξW][ξY]I[X4][ξY]-OH)", "activation (cytotoxicity)": "0.872%"}
{"smiles": "O=C(O)[C@@]12CO[C@@]3(O)C4CCN(CC[C@H]31)[C@H]4c1c2[nH]c2ccccc12", "activation (cytotoxicity)": "0.505%"}
{"smiles": "CC1(C)CCC[C@]2(C)[C@@H]1CC[C@@]13C[C@@H](CC[C@H]12)C(C)(O)C3", "note": "(stereo not given in full)", "activation (cytotoxicity)": "1.37%"}
{"smiles": "Oc1ccc(C2c3c(O)cc(O)cc3[C@@H]3C(c4ccc(O)cc4)c4c(O)cc(O)cc4[C@H]23)cc1", "note": "(stereo not given in full)", "activation (cytotoxicity)": "-1.52%"}
{"smiles": "O=C1CC(c2cc(O)cc(O)c2)Oc2cc(O)ccc21", "note": "(stereo not given)", "activation (cytotoxicity)": "-6.41%"}
{"smiles": "CC1(C)C=Cc2c(ccc3c2OC[C@@H](c2ccc(O)cc2O)C3)O1", "activation (cytotoxicity)": "-0.673%"}
{"smiles": "COc1ccc([C@@H]2c3cc(OC)c(OC)cc3C(=O)C(C)C2C)cc1OC", "note": "(stereo not given in full)", "activation (cytotoxicity)": "2.87%"}
{"smiles": "C=C[C@]1(C)CC[C@@H]([C@H](C)C(=O)/C=C/C(C)C)O1", "activation (cytotoxicity)": "0.898%"}
{"smiles": "C[C@]12CC[C@]3(C1)[C@H](CC2=O)CC(OC(=O)c1ccccc1)[C@H]1[C@@](CO)(C(=O)O)CCC[C@@]13C", "note": "(stereo not given in full)", "activation (cytotoxicity)": "6.93%"}
{"smiles": "Oc1ccc([C@H]2Oc3ccc(/C=C/c4cc(O)cc(O)c4)cc3C2c2cc(O)cc(O)c2)cc1", "note": "(stereo not given in full)", "activation (cytotoxicity)": "-1.1%"}
{"smiles": "C[C@@H]1C(=O)[C@]23CC[C@H]1C[C@]21O[C@H]2C(C)(C)C=CC(=O)[C@]23COC1=O", "activation (cytotoxicity)": "-0.511%"}
{"smiles": "C=CC(C)(C)C(=O)[C@@H](C)[C@@H]1CC[C@](C)(C=C)O1", "activation (cytotoxicity)": "-1.73%"}
{"smiles": "CCCCCCCCCCCCCCC[C@H](O)C[C@@H](O)C[C@@H](O)C[C@@H](O)C[C@@H](O)C[C@H]1CC=CC(=O)O1", "Potency": "13.2 µM (active)"}
{"smiles": "CO[C@@H]1[C@H](O)[C@@H](C)O[C@@H](OC[C@H]2/C=C/C=C/C(=O)C(C)C[C@H](C)C(O[C@@H]3O[C@H](C)CC4(OC(=O)O[C@@H]4C)C3O)[C@@H](C)/C=C/C(=O)OC2C)[C@@H]1OC", "note": "(stereo not given in full)", "activation (cytotoxicity)": "-1.09%"}
{"smiles": "C=C1C[C@@]23C=CC(=O)[C@@](C)(CCC(=O)Nc4c(OC5O[C@H](CO)[C@@H](O)[C@H](O)[C@H]5O)ccc(C(=O)O)c4O)C2C[C@@H]1CC3", "note": "(stereo not given in full)", "activation (cytotoxicity)": "-1.13%"}
{"smiles": "C=CC(=C)CC[C@]1(C)[C@H]2C[C@H](OC(=O)C(C)CC)C=C3[C@H](OC(C)=O)O[C@H](OC(C)=O)[C@@]32[C@H](OC)C[C@@H]1C", "note": "(stereo not given in full)", "Potency": "60.6 µM (active)"}
{"smiles": "C[C@@H](O)[C@H]1OC(=O)C=C2[C@]3(C)[C@H]4[C@H](OC(=O)[C@@]4(C)[C@@H](O)[C@H]4O[C@H]43)[C@H]3O[C@@]231", "activation (cytotoxicity)": "-1.04%"}
{"smiles": "O=C(O)CC1OC(=O)c2c(O)cccc21", "note": "(stereo not given)", "activation (cytotoxicity)": "0.786%"}
{"smiles": "C[C@@]12C[C@@H](C[C@H]3C(=O)O[C@@H](c4ccoc4)[C@H](OC(=O)c4ccccc4)[C@@H]31)OC2=O", "activation (cytotoxicity)": "-0.445%"}
{"smiles": "COc1ccc(/C=C2\\COc3cc(O)ccc3C2=O)cc1", "activation (cytotoxicity)": "-14.4%"}
{"smiles": "C=C1C[C@@]23C=CC(=O)[C@@](C)(CCC(=O)Nc4c(O)ccc(C(=O)O)c4O)C2C[C@@H]1CC3", "note": "(stereo not given in full)", "activation (cytotoxicity)": "4.75%"}
{"smiles": "COc1cc(/C=C2/C(=O)N(c3ccc(O)cc3C(=O)O)[C@H](c3ccc(O)c(OC)c3)C2C(=O)Nc2ccc(O)cc2C(=O)O)ccc1O", "note": "(stereo not given in full)", "activation (cytotoxicity)": "0.0279%"}
{"smiles": "O=C(O)Cc1c[nH]c2ccccc12", "activation (cytotoxicity)": "4.03%"}
{"smiles": "C=C[C@]1(C)CC[C@@H]([C@H](C)C(=O)OCC)O1", "activation (cytotoxicity)": "1.52% [at 27.5 µM]"}
{"smiles": "CN1C(=O)C2C(N=CN2C)N(C)C1=O", "note": "(stereo not given)", "activation (cytotoxicity)": "-0.127%"}
{"smiles": "C[C@@]12CCC[C@@](C)(C(=O)O)[C@H]1C[C@@H](O)[C@]13C[C@H]4C[C@H](O[C@@]4(C)C1)[C@@H]23", "activation (cytotoxicity)": "2.9%"}
{"smiles": "COc1ccc(CCCc2cc(O)c(OC)c(O)c2)c(O)c1O", "activation (cytotoxicity)": "2.91%"}
{"smiles": "CNc1ccc(Cl)cc1C(=O)OC[C@]1(C)[C@H]2CC[C@]3(C)[C@@H](C[C@@H](OC)[C@H](C)[C@H]3C3=C(O)C(=O)OC3O)[C@]2(C)CC[C@H]1O", "note": "(stereo not given in full)", "activation (cytotoxicity)": "-1.64%"}
{"smiles": "COc1c(O)cc2oc(-c3ccccc3)cc(=O)c2c1O", "activation (cytotoxicity)": "-16%"}
{"smiles": "C/C1=C/[C@@H](C)[C@H](O)C/C=C/CC/C=C/C(=O)O[C@@H]1[C@H](C)C(=O)/C=C/CC1CC(=O)NC(=O)C1", "activation (cytotoxicity)": "3.24%"}
{"smiles": "CN1C(=O)[C@]23SS[C@@]1(C)C(=O)N2[C@H]1Nc2ccccc2[C@]1(c1c[nH]c2ccccc12)[C@@H]3O", "activation (cytotoxicity)": "-6.22%"}
{"smiles": "O=Cc1ccc2n1C[C@@]1(OC2)O[C@H](CO)[C@@H](O)[C@@H]1O", "activation (cytotoxicity)": "-3.53%"}
{"smiles": "CCCCCCCCCC(=O)[C@@H]1C(=O)N[C@@H](CC(C)C)C(=O)N[C@H](C)C(=O)N2CCC[C@H]2C(=O)N[C@@H](C(C)C)C(=O)N[C@H]2CS[C@H]1CNC2=O", "note": "(cyclo(L[dA]PV[X1]))", "activation (cytotoxicity)": "2.81%"}
{"smiles": "C/C(=C\\[C@H](C)C(=O)CCCC1CC(=O)NC(=O)C1)[C@@H]1OC(=O)/C=C/CC/C=C/C[C@@H](O)[C@@H]1C", "activation (cytotoxicity)": "5.22%"}
{"smiles": "COc1ccc2oc3c(OC)c(OC)c(OC)c(OC)c3c(=O)c2c1", "activation (cytotoxicity)": "-1.14% [at 9.19 µM]"}
{"smiles": "CC(=O)[C@@H]1[C@@H](O)C[C@H]2[C@]3(C)CC[C@H]4C(C)(C)CCC[C@]4(CO)[C@H]3C[C@H]3OC(=O)[C@@H]1[C@@]32C", "activation (cytotoxicity)": "-0.381%"}
{"smiles": "Oc1ccc(/C=C2/c3cc(O)cc(O)c3C(c3ccc(O)cc3)[C@H]2c2cc(O)cc(O)c2)cc1", "note": "(stereo not given in full)", "activation (cytotoxicity)": "-2.28%"}
